USP30 inh = inhibitors of human USP30 deubiquitinase | Q70CQ3 | hit rate 5.3% among 47,000 | inhibition, % at 25 µM | AID 1645860 | purified USP30, Ub-rhodamine cleavage fluorescence
Target sequence (Q70CQ3 whole entry, looked up): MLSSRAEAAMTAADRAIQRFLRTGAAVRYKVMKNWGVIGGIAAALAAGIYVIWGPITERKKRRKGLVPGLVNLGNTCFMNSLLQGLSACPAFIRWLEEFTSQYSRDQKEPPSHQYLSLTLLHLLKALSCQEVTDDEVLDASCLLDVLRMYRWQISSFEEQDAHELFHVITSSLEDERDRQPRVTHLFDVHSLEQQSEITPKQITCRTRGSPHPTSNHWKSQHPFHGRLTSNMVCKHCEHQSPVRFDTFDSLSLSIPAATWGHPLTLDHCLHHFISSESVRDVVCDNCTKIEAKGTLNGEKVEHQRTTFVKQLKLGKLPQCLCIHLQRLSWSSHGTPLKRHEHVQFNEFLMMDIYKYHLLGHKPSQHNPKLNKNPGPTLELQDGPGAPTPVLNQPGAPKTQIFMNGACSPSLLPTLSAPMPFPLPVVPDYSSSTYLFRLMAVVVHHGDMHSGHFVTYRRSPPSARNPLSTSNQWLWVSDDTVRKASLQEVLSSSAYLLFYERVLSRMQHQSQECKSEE
USP28 inh = human USP28 deubiquitinase inhibition; purified USP28, Ub-rhodamine cleavage fluorescence, 30 min; Q96RU2; hit rate 3% among 47,000; inhibition, % at 25 µM
USP17 inh = human USP17-like deubiquitinase inhibition; A8MUK1; hit rate 6.5% among 47,000; purified USP17, Ub-rhodamine cleavage fluorescence, 3 h; inhibition, % at 50 µM
USP8 block = inhibitors of human USP8 deubiquitinase; purified USP8, Ub-rhodamine cleavage fluorescence, 30 min; P40818; inhibition, % at 20 µM; hit rate 4.2% among 47,000; AID 1645853
Each line names hits and unclear results; the compound was inactive in the other large screens. This is a sample that favours compounds with a hit; in the whole collection about 13% have one here. No stated cut-off is given here; in the data, active means inhibition above about 30%; inactive means the rest.

COc1ccccc1NC(=O)c1oc2ccccc2c1NC(=O)c1ccccc1Cl	none
COc1ccccc1-c1cc2c(=O)n(Cc3nc(-c4ccc(F)cc4)no3)ccn2n1	none
CC(=O)N1CCC2(CC1)CC(NC(=O)Cc1ccc3c(c1)OCO3)c1ccccc1O2 (configuration not stated)	none
CC(C)c1noc(-c2ccc(OCC(=O)N3CCN(c4ccccc4F)CC3)cc2)n1	none
Cc1cc(-c2cnc(N(C)C)nc2-c2ccc(CNC(=O)Cc3ccc(F)cc3)cc2)on1	USP17 inh 64
Cc1ccccc1NC(=O)c1cc2ccccc2c(=O)s1	none
CC(C)c1nc2oc3c(N4CCCC4)ncnc3c2c2c1CCC2	none
COc1ccc(CCC(=O)Nc2ncc(C)s2)cc1OC	USP28 inh 53.8
CC[C@@H]1OC(=O)[C@@H](C)[C@H](O[C@@H]2C[C@](C)(OC)[C@H](O)[C@@H](C)O2)[C@@H](C)C(O[C@@H]2O[C@H](C)C[C@H](N(C)C)[C@H]2O)[C@@](C)(O)C[C@H](C)C(=O)[C@@H](C)[C@H](O)[C@@]1(C)O (some centres not stated)	none
Cc1ccc(S(=O)(=O)N2CCC3(CC2)NCCN=C3NC2CCCCC2)cc1C	none
O=C(NCCC1=CCCCC1)c1ccc2ccnc(N3CCN(c4ccccc4F)CC3)c2c1	none
Cc1ccc(S(=O)(=O)N2CCN(S(=O)(=O)N3CCCCCC3)CC2)cc1	USP30 inh 40, USP8 block 31
Cn1ccc(C(=O)N2CCC3(CC2)CC(c2ccccc2)CO3)n1 (configuration not stated)	none
COc1ccc(Cn2c(SCC(=O)Nc3cc(C)[nH]n3)nc3nccnc3c2=O)cc1	USP30 inh 49, USP17 inh 48
CNc1cc(C2CCCN2C(=O)c2cn3c(C)cccc3n2)nc(C)n1 (configuration not stated)	none
C[C@]12C(=O)N(Cc3ccco3)CC(=O)N1CC(c1ccc(Cl)cc1)c1c2[nH]c2ccccc12 (some centres not stated)	USP17 inh 31
COc1ccc(/C=C2\CC(=O)c3ccccc3C2)c(OC)c1	none
Cc1ccc(Cn2nnc(C(=O)N3CCSCC3)c2-n2cccc2)cc1	none
Cn1c2ccccc2c(=O)c2c(=O)n(Cc3ccccc3)c(-c3ccccc3F)nc21	USP17 inh 66
Cn1c(=O)c(C(CO)CCO)nc2c(OCc3ccccc3)nc(N)nc21 (configuration not stated)	none
O=C(NCc1ccccc1CN1CCCC1)c1cccc2cccnc12	USP28 inh 37
O=C(Cc1nc2ccccc2[nH]1)NCc1ccc(F)cc1	none
O=C(c1c(F)cccc1F)N1CCCC(c2[nH]nc3nccnc23)C1 (configuration not stated)	USP8 block 30
O=C1c2ccccc2NC2(C(=O)Nc3ccc(Br)cc32)N1c1ccccc1 (configuration not stated)	USP28 inh 86, USP8 block 33
Cn1c2ccccc2c(=O)c2c(=O)n(Cc3ccccc3)c(-c3ccco3)nc21	USP28 inh 44, USP17 inh 59
O=C(Nc1nnc(CCc2ccccc2)s1)C(=O)c1c[nH]c2ccccc12	USP30 inh 35
Cc1nc2c(c(=O)c3ccccc3n2C)c(=O)n1Cc1ccco1	none
COC(=O)c1ccccc1NC(=O)CSc1ncnc2c1oc1ccccc12	USP30 inh 32.7
Cc1nc(C2CCCN(S(C)(=O)=O)C2)nc2c1CCC(=O)N2Cc1ccc(F)cc1 (configuration not stated)	none
COc1ccc(-c2cc(-c3ccc(O)cc3)nc(N)c2C#N)cc1OC	USP30 inh 50, USP28 inh 73, USP17 inh 46
Cc1ccc(-n2nc(C)c3c2NC(=O)CC3C(=O)c2cc3ccccc3o2)cc1C (configuration not stated)	USP17 inh 74
CCOc1cc2c(cc1OCC)C(c1ccc(Cl)cc1)N(c1ccc(C(=O)O)cc1)C(=O)C2 (configuration not stated)	USP30 inh 31
Cc1ccc(NC(=O)COc2ccc(-c3nc(C(C)C)no3)cc2)c(F)c1	USP30 inh 32, USP17 inh 37
CSc1ccccc1NC(=O)COC(=O)C(Cc1c[nH]c2ccccc12)NC(=O)c1ccccc1Cl (configuration not stated)	USP30 inh 30
Cc1cc(-c2cnc(N3CCCC3)nc2[C@H]2CCCO2)on1	none
COc1ccc(NC(=O)CCCC(=O)c2ccccc2)c(OC)c1	none
COc1ccc2ncc3c(-c4ccc(C)cc4)nn(-c4ccc(F)cc4)c3c2c1	USP17 inh 57
Cc1nc2cc(-c3ccccc3)nn2c(C)c1CC(=O)Nc1ccccc1	none (no result: USP30 inh, USP28 inh)
O=C(CCC1CCCN(c2cc(NC3CC3)ncn2)C1)NC1CC1 (configuration not stated)	none
O=C(Nc1ccccc1F)c1nc(-c2cn(-c3ccc(F)cc3)nn2)no1	USP8 block 90.4
c1cc(-c2noc(C3CCCCC3)n2)cc(N2CCOCC2)n1	none
O=C(c1cnccn1)N1CCC2(CC1)CCN(CC1CCCC1)C2=O	none
CC1CCN(S(=O)(=O)N2CCCC(C(=O)NCc3ccccc3)C2)CC1 (configuration not stated)	USP30 inh 36
COc1ccccc1CNC(=O)CCC1CCCC1	none
Cn1ccc2c(cc(C(=O)NCc3ccccc3F)n2C)c1=O	none
NC(=O)C1CCN(c2nc3ccc(-c4cccc(F)c4)nc3s2)CC1	none
Cn1c(SCC(=O)NCc2ccco2)nnc1-c1c[nH]c2ccccc12	none
O=C(Nc1cccc(N2CCn3c(nc4ccccc43)C2)c1)c1cccc(Br)c1	USP17 inh 30 (no result: USP30 inh, USP28 inh)
Cc1ccc(NC(=O)Nc2ccc(C)n(CC(=O)Nc3ccccc3)c2=O)cc1	USP17 inh 89, USP8 block 45 (no result: USP30 inh, USP28 inh)
O=C(C[C@@H]1CCN2C[C@@H]1CCCOc1ccccc1CN(C(=O)c1ccccc1)CC2=O)N1CCOCC1	none
Cc1noc(-c2csc(C(=O)NCc3ccc(F)cc3)n2)n1	none
O=c1c(S(=O)(=O)N2CCCCCC2)cccn1Cc1ccccc1	none
CC(=O)c1cccc(NC(=O)Nc2ccc(CCc3nc4ccccc4n3C)cc2)c1	USP17 inh 33
Cc1c(Cl)cccc1S(=O)(=O)N1CCC2(CC1)CC2c1nc(-c2cccnc2)no1 (configuration not stated)	USP30 inh 35
COc1ccc(C(=O)Nc2sc3c(c2C(=O)NCc2cccnc2)CCCC3)cc1	USP17 inh 66
Cc1cc(-c2cnc(NCc3ccccc3F)nc2-c2ccco2)on1	none
C=C1CCC[C@]2(C)C[C@H]3OC(=O)C(CN(C)C[C@@H](O)c4cccc(O)c4)[C@H]3C[C@@H]12 (some centres not stated)	none
O=C(Nc1cc(F)c2nc(N3CCOCC3)ccc2c1)c1ccc(Br)o1	USP17 inh 85, USP8 block 86
C=Cc1ccc(Cn2cccc(S(=O)(=O)N3CCCC3)c2=O)cc1	USP28 inh 48.8, USP17 inh 62.7
O=C(C1CC1)N1CCCCCC1C1CCN(Cc2nnnn2-c2ccccc2)CC1 (configuration not stated)	none
O=C(Cc1ccccc1)N(Cc1ccc(-c2ccc(F)cc2)o1)C1CCS(=O)(=O)C1 (configuration not stated)	none
COc1ccc(OC)c(NC(=O)C(C)N2c3cccc4cccc(c34)S2(=O)=O)c1 (configuration not stated)	USP8 block 41
CCOc1ccc(-n2cc(C(=O)Nc3cnc4ccccc4c3)nn2)cc1	USP17 inh 43.2
COc1ccc2c(c1)c(=O)c(S(=O)(=O)c1ccccc1)cn2Cc1cccc(C)c1	USP30 inh 32
CCCCC(=O)Nc1ccc2c(c1)nc(CCN1CCCC1)n2C	none
